Measurements taken from PubChem BioAssay (NCI).
Compounds without any hit were thinned out: in the full panel of roughly 83,000, 20% have a hit.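 In brief: 96-well plates, 48 h treatment, single concentration, percent growth endpoint.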 Values without a mark were called inactive. Calls of active or inactive are those of the source. How the source made its calls: active means growth percent below 10; inactive means the rest.

Key:
Test in all cases: NCI-60 one-dose screen, 48 h (100 = growth as untreated, 0 = no growth, -100 = all killed)
Details in all cases: 10 µM unless noted
NCI/ADR-RES ovarian = system: NCI/ADR-RES ovarian
T-47D breast = system: T-47D breast
BT-549 breast = system: BT-549 breast
MDA-MB-435 melanoma = system: MDA-MB-435 melanoma
SW-620 colon = system: SW-620 colon
MCF7 breast = system: MCF7 breast
HCC-2998 colon = system: HCC-2998 colon
KM12 colon = system: KM12 colon
HCT-116 colon = system: HCT-116 colon

Row | SMILES | growth (NCI/ADR-RES ovarian) | growth (T-47D breast) | growth (BT-549 breast) | growth (MDA-MB-435 melanoma) | growth (SW-620 colon) | growth (MCF7 breast) | growth (HCC-2998 colon) | growth (KM12 colon) | growth (HCT-116 colon)
1 | O=C([O][Hg][CH2]C1COCC([CH2][Hg][O]C(=O)c2ccccc2)O1)c1ccccc1 (centres undefined) | 106% | 11.4% | 97.4% | 90.2% | -91.2% (active) | 20.9% | 114% | 102% | –
2 | COC(=O)[C@@H](C)C[C@H](Cc1ccccc1)NC(=O)c1csc([C@@H](C[C@H](C(C)C)N(C)C(=O)[C@H](C)NC(=O)[C@H]2CCCN2C)OC(C)=O)n1 | 92.4% | 50.9% | 36.9% | -27.1% (active) | 28.5% | – | 62.8% | 30.7% | –
3 | CCC(=O)Nc1ccc(Cl)c(Cl)c1 | 102% | 87.3% | 113% | 107% | 101% | – | 93.9% | 99.9% | 99.1%
4 | CC(C)COC(C[N+](=O)[O-])C(Cl)(Cl)Cl (centres undefined) | 94.2% | 111% | 106% | 111% | 107% | – | 102% | 104% | 111%
5 | COC(=O)[C@@]1(C)CC[C@]2(C)CC[C@]3(C)C4=CC(=O)c5c(cc(O)c(O)c5C)[C@]4(C)CC[C@@]3(C)[C@@H]2C1 | 63.4% | 54.1% | 82.1% | 58.5% | 60.3% | – | 76.7% | 50.4% | 31.3%
6 | O=Cc1cn(Cc2ccc(Cl)cc2)c2ccccc12 | 90.6% | 24.4% | 92.7% | 104% | 68.1% | – | 98% | 109% | 63.2%
7 | Cc1ccc(N2COOC3(OOC2)C2CC4CC(C2)CC3C4)cc1 | 95.6% | 82.7% | 95.7% | 93.2% | 108% | – | – | 90.6% | 89%
8 | CC(C)OC(=O)[C@H](C)NP(=O)(Oc1ccccc1)C1CCCN(O)C1=O (some centres undefined) | 98.4% | 94.5% | 95% | 96.1% | 93.1% | – | 97.2% | 94.5% | 89.6%
9 | COc1ccc(C(=O)c2cc(OC)c(OC)c(OC)c2)cc1OC(C)=O | 7.97% (active) | 55.2% | 8.56% (active) | -16.3% (active) | 25.1% | – | – | 11.2% | 6.24% (active)
10 | O=C(CCCCCNC1=CC(=O)c2ccccc2C1=O)NCCC[Te]c1ccccc1 | -0.191% (active) | -60.5% (active) | -27.7% (active) | -15.5% (active) | -7.07% (active) | – | -48.7% (active) | -41.6% (active) | -51% (active)
11 | CC(C)=CC1C(C(=O)OCc2cccc(Oc3ccccc3)c2)C1(C)C (centres undefined) | 95% | 81.5% | 100% | 91.9% | 94.8% | – | 94.5% | 97.3% | 84.8%
12 | O=P(N1CC1)(N1CC1)N1CCc2ccccc21 | 101% | 111% | 99.4% | 111% | 101% | – | 99.5% | 113% | 94.2%
13 | N#C[Se]CCN1C(=O)c2ccccc2C1=O | 9.97% (active) | 49.9% | 34.3% | 20.8% | 23.9% | – | 53.1% | – | 9.26% (active)
14 | O=c1[nH]c2ccc([N+](=O)[O-])cc2c(=O)o1 | 101% | 111% | 95.3% | 111% | 105% | – | 102% | 106% | 103%
15 | N/C(=N\N=C\c1ccc(-c2ccccc2)cc1)N[N+](=O)[O-] | 19.4% | 36.1% | 52% | -27.4% (active) | 20.7% | – | 60.9% | 32.1% | 28.7%
16 | COc1cc(/C=C\c2cc(OC)c(OC)c(OC)c2)cc(N/C=C\C(=O)c2cc(OC)c(OC)c(OC)c2)c1OC | 19.5% | -3% (active) | 43.9% | -37.3% (active) | 28.2% | – | 53.6% | 21.8% | 17.8%

Row | SMILES | growth (NCI/ADR-RES ovarian) | growth (T-47D breast) | growth (BT-549 breast) | growth (MDA-MB-435 melanoma) | growth (SW-620 colon) | growth (MCF7 breast) | growth (HCC-2998 colon) | growth (KM12 colon) | growth (HCT-116 colon)
17 | CC1[C@H](C)OC(=O)CC(O)CC(O)CC(O)CCC(O)C(O)C[C@]2(O)CC(O)C(C(=O)O)C(CC(OC3O[C@H](C)[C@@H](O)[C@H](N)[C@@H]3O)/C=C/C=C/C=C/C=C/CC/C=C/C=C/[C@H](C)[C@H]1O)O2 (some centres undefined) | 93.2% | 108% | 105% | 102% | 99.5% | – | 103% | 106% | 97%
18 | CC1(C)C(C(=O)c2cn(CCCCF)c3ccccc23)C1(C)C | 98.1% | 78.6% | 100% | 108% | 99.1% | – | 116% | 102% | 90.4%
19 | [Cl][Hg][c]1cc[c]([Hg][Cl])o1 | 69.3% | -7.76% (active) | 14% | 55.1% | 12.3% | – | 106% | 76% | 30.7%
20 | COc1ccc(/C=C\c2cc(OC)c(OC)c(OC)c2)cc1NS(=O)(=O)c1ccc(Cl)cc1 | 35.2% | 59.9% | 83.5% | 3.63% (active) | 73.6% | – | 74.8% | 50.4% | 61.8%
21 | C/C(=C\c1ccn(-c2ccc(N)c(F)c2)n1)[C@@H]1C[C@@H]2O[C@]2(C)CCC[C@H](C)[C@H](O)[C@@H](C)C(=O)C(C)(C)[C@@H](O)CC(=O)O1 | -3.5% (active) | 38.5% | 12.2% | -41.1% (active) | 44.7% | – | 4.73% (active) | 12.5% | 10.7%
22 | CC(=O)O[C@H](C[C@H](C(C)C)N(C)C(=O)[C@@H](NC(=O)[C@H]1CCCCN1C)C(C)C)c1nc(C(=O)N[C@@H](Cc2ccccc2)C[C@H](C)C(=O)O)c(C)s1 | 1.59% (active) | 45.7% | -8.43% (active) | -27% (active) | 25.5% | – | 14% | 15.6% | –
23 | COc1cc2c(=O)n(C3CCCCCCC3)c3c4cc[nH]c4ncc3c2cc1OC | 40.5% | 39.5% | 44.6% | 57.9% | 56.8% | – | 96.2% | 19.1% | 31.5%
24 | CCCOC(=O)N[C@H]1CCc2c(Br)c(OC)c(OC)c(OC)c2-c2ccc(SC)c(=O)cc21 | 10.4% | 51.5% | 2.53% (active) | -49.4% (active) | 15.3% | – | 16.2% | -15.7% (active) | -12.6% (active)
25 | COc1ccc(/C=C\c2cc(OC)c(OC)c(OC)c2)cc1OCC(=O)Nc1nc2ccc(OC(F)(F)F)cc2s1 | -7.34% (active) | 22.4% | 58.7% | -30.2% (active) | 25.1% | – | – | – | 19.5%
26 | CCCC[C@H](NC(=O)[C@H]1CCCN1C)C(=O)N(C)[C@H](C[C@@H](OC(C)=O)c1nc(C(=O)N[C@@H](Cc2ccccc2)C[C@H](C)C(=O)OCC)cs1)C(C)C | 7.13% (active) | 54.4% | -21.7% (active) | -28.6% (active) | 22.1% | – | 14.2% | 13.6% | –
27 | c1cnc2[nH]cc(-c3csc(-c4cn(CCCCN5CCOCC5)c5ccccc45)n3)c2c1 | 69.4% | 36.1% | 79.6% | 24.4% | 18.1% | – | 56.9% | – | 40.3%
28 | O=C(c1cccc(O)c1O)c1cn(Cc2ccc(F)cc2)c2cccc(O)c12 | 19.3% | 34.5% | 41.4% | 14.2% | 37.1% | – | 35.6% | 44.1% | 30.7%
29 | O=[N+]([O-])CC(c1ccccc1Cl)c1c(-c2ccccc2)[nH]c2ccccc12 (centres undefined) | 25.5% | 22.1% | 37.3% | -9.48% (active) | 25.2% | – | 71.3% | 26.8% | 20.3%
30 | CC1(C)CN1P(=O)(N1CC1(C)C)N1CC1(C)C (centres undefined) | 113% | 107% | 105% | 124% | 100% | – | 110% | 116% | 105%
31 | CCOP1(=O)CC(C)=C(Cl)C(P(=O)(OCC)OCC)C1 (centres undefined) | 85.8% | 96.4% | 112% | 114% | 97.3% | – | 86.3% | 114% | 107%
